# Data as given in the supplement of paper PMC8728848.
# Many of the other results were omitted from the sample, so the strongest signals are more common in it than they were.
# B1: DCL-1 (Homo sapiens), Q8IX05 (protein)
# chain: MLRAALPALLLPLLGLAAAAVADCPSSTWIQFQDSCYIFLQEAIKVESIEDVRNQCTDHGADMISIHNEEENAFILDTLKKQWKGPDDILLGMFYDTDDASFKWFDNSNMTFDKWTDQDDDEDLVDTCAFLHIKTGEWKKGNCEVSSVEGTLCKTAIPYKRKYLSDNHILISALVIASTVILTVLGAIIWFLYKKHSDSRFTTVFSTAPQSPYNEDCVLVVGEENEYPVQFD
# Key:
# Assay in all cases: glycan array binding signal (z-score within array); higher = stronger binding
# Details in all cases: glycan notation: IUPAC condensed, linker removed
# [1] = biological target: Fuc(a1-2)Gal(b1-3)GlcNAc(b1-2)Man(a1-3)[Fuc(a1-2)Gal(b1-3)GlcNAc(b1-2)Man(a1-6)]Man(b1-4)GlcNAc(b1-4)GlcNAc
# Summary of the method: (§1)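 Glycan array binding is given as a within-array Z-score, which can be read as non-binding when negative. The arrays, 3228 of them, came from the Consortium for Functional Glycomics database and were retained only where the protein sequence was available. Z-scores were averaged across arrays of the same protein sequence at different concentrations or buffers and across linkers.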
# [2] = biological target: Fuc(a1-2)Gal(b1-3)GlcNAc(b1-3)Gal(b1-4)Glc
# Summary of the method: as §1
# [3] = biological target: Fuc(a1-2)Gal(b1-3)GlcNAc(b1-3)[Fuc(a1-3)[Gal(b1-4)]GlcNAc(b1-6)]Gal(b1-4)Glc
# Summary of the method: as §1
# [4] = biological target: Fuc(a1-2)Gal(b1-3)[Fuc(a1-4)]GlcNAc(b1-2)Man(a1-3)[Fuc(a1-2)Gal(b1-3)[Fuc(a1-4)]GlcNAc(b1-2)Man(a1-6)]Man(b1-4)GlcNAc(b1-4)GlcNAc
# Summary of the method: as §1
# [5] = biological target: Fuc(a1-2)Gal(b1-4)Glc
# Summary of the method: as §1
# [6] = biological target: Fuc(a1-2)Gal(b1-4)GlcNAc(b1-2)[Fuc(a1-2)Gal(b1-4)GlcNAc(b1-4)]Man(a1-3)[Fuc(a1-2)Gal(b1-4)GlcNAc(b1-2)Man(a1-6)]Man(b1-4)GlcNAc(b1-4)GlcNAc
# Summary of the method: as §1
# [7] = biological target: Fuc(a1-2)Gal(b1-4)[Fuc(a1-3)]GlcNAc(b1-3)GalNAc
# Summary of the method: as §1
# [8] = biological target: Fuc(a1-2)[Gal(a1-3)]Gal(b1-3)GlcNAc
# Summary of the method: as §1
# [9] = biological target: Fuc(a1-2)[Gal(a1-3)]Gal(b1-4)GlcNAc
# Summary of the method: as §1
# [10] = biological target: Fuc(a1-2)[GalNAc(a1-3)]Gal(b1-3)GlcNAc(b1-2)Man(a1-3)[Fuc(a1-2)[GalNAc(a1-3)]Gal(b1-3)GlcNAc(b1-2)Man(a1-6)]Man(b1-4)GlcNAc(b1-4)[Fuc(a1-6)]GlcNAc
# Summary of the method: as §1
# [11] = biological target: Fuc(a1-2)[GalNAc(a1-3)]Gal(b1-4)GlcNAc
# Summary of the method: as §1
# [12] = biological target: Fuc(a1-2)[GalNAc(a1-3)]Gal(b1-4)GlcNAc(b1-2)Man(a1-3)[Fuc(a1-2)[GalNAc(a1-3)]Gal(b1-4)GlcNAc(b1-2)Man(a1-6)]Man(b1-4)GlcNAc(b1-4)GlcNAc
# Summary of the method: as §1
# [13] = biological target: Fuc(a1-3)[Gal3S(b1-4)]GlcNAc6S
# Summary of the method: as §1
# [14] = biological target: Gal(a1-3)Fuc(a1-2)Gal(b1-4)GlcNAc(b1-3)[Gal(a1-3)Fuc(a1-2)Gal(b1-4)GlcNAc(b1-6)]GalNAc
# Summary of the method: as §1
# [15] = biological target: Gal(a1-3)Gal(b1-4)GlcNAc
# Summary of the method: as §1
# [16] = biological target: Gal(a1-3)[Gal(a1-4)]Gal(b1-4)GlcNAc
# Summary of the method: as §1
# [17] = biological target: Gal(a1-4)Gal(b1-4)Glc
# Summary of the method: as §1
# [18] = biological target: Gal(a1-4)Gal(b1-4)GlcNAc
# Summary of the method: as §1
# [19] = biological target: Gal(a1-4)Gal(b1-4)GlcNAc(b1-3)Gal(b1-4)Glc
# Summary of the method: as §1
# [20] = biological target: Gal(b1-3)GlcNAc(b1-2)[Gal(b1-3)GlcNAc(b1-6)]Man(a1-6)[Gal(b1-3)GlcNAc(b1-2)Man(a1-3)]Man(b1-4)GlcNAc(b1-4)GlcNAc
# Summary of the method: as §1
# [21] = biological target: Gal(b1-3)GlcNAc(b1-3)Gal(b1-4)GlcNAc
# Summary of the method: as §1
# [22] = biological target: Gal(b1-4)Gal
# Summary of the method: as §1
# [23] = biological target: Gal(b1-4)Glc6S
# Summary of the method: as §1
# [24] = biological target: Gal(b1-4)GlcNAc(b1-3)Gal(b1-4)GlcNAc
# Summary of the method: as §1
# [25] = biological target: Gal(b1-6)Gal
# Summary of the method: as §1
# [26] = biological target: Gal3S(b1-4)[Fuc(a1-3)]Glc6S
# Summary of the method: as §1
# [27] = biological target: Gal4S(b1-4)GlcNAc
# Summary of the method: as §1
# [28] = biological target: Gal6S(b1-4)Glc
# Summary of the method: as §1
# [29] = biological target: GalNAc(b1-3)Gal
# Summary of the method: as §1
# [30] = biological target: GalNAc(b1-4)Gal(b1-4)Glc
# Summary of the method: as §1
# [31] = biological target: Glc(b1-4)Glc
# Summary of the method: as §1
# [32] = biological target: Glc(b1-6)Glc
# Summary of the method: as §1
# [33] = biological target: GlcNAc(a1-6)Gal(b1-4)GlcNAc
# Summary of the method: as §1
# [34] = biological target: GlcNAc(b1-2)[GlcNAc(b1-4)]Man(a1-3)[GlcNAc(b1-4)][GlcNAc(b1-2)[GlcNAc(b1-6)]Man(a1-6)]Man(b1-4)GlcNAc(b1-4)GlcNAc
# Summary of the method: as §1
# [35] = biological target: GlcNAc(b1-4)Gal(b1-4)GlcNAc
# Summary of the method: as §1
# [36] = biological target: Man(a1-2)Man(a1-3)[Man(a1-2)Man(a1-6)]Man(a1-6)[Man(a1-2)Man(a1-2)Man(a1-3)]Man(b1-4)GlcNAc(b1-4)GlcNAc
# Summary of the method: as §1
# [37] = biological target: Man(a1-3)[Man(a1-6)]Man(a1-6)[Man(a1-2)Man(a1-3)]Man(b1-4)GlcNAc(b1-4)GlcNAc
# Summary of the method: as §1
# [38] = biological target: Neu5Ac(a2-3)Gal(b1-3)GalNAc(b1-3)Gal(a1-4)Gal(b1-4)Glc
# Summary of the method: as §1
# [39] = biological target: Neu5Ac(a2-3)Gal(b1-3)GlcNAc(b1-3)GalNAc
# Summary of the method: as §1
# [40] = biological target: Neu5Ac(a2-3)Gal(b1-4)GlcNAc(b1-6)[Neu5Ac(a2-3)Gal(b1-3)]GalNAc
# Summary of the method: as §1
# [41] = biological target: Neu5Ac(a2-3)Gal(b1-4)[Fuc(a1-3)]GlcNAc(b1-3)Gal
# Summary of the method: as §1
# [42] = biological target: Neu5Ac(a2-3)Gal(b1-4)[Fuc(a1-3)]GlcNAc(b1-3)GalNAc
# Summary of the method: as §1
# [43] = biological target: Neu5Ac(a2-6)Gal(b1-4)GlcNAc(b1-2)Man(a1-3)[Neu5Ac(a2-6)Gal(b1-4)GlcNAc(b1-2)Man(a1-6)]Man(b1-4)GlcNAc(b1-4)GlcNAc
# Summary of the method: as §1
# [44] = biological target: Neu5Ac(a2-6)Gal(b1-4)GlcNAc(b1-3)Gal(b1-4)GlcNAc(b1-3)Gal(b1-4)GlcNAc
# Summary of the method: as §1
# [45] = biological target: Neu5Ac9Ac(a2-3)Gal(b1-4)GlcNAc
# Summary of the method: as §1
binder,measurement,setting,value
B1,glycan array binding signal (z-score),[1],0.687
same,glycan array binding signal (z-score),[2],-0.715
same,glycan array binding signal (z-score),[3],0.156
same,glycan array binding signal (z-score),[4],-0.488
same,glycan array binding signal (z-score),[5],0.028
same,glycan array binding signal (z-score),[6],-0.471
same,glycan array binding signal (z-score),[7],1.87
same,glycan array binding signal (z-score),[8],3.01
same,glycan array binding signal (z-score),[9],-0.77
same,glycan array binding signal (z-score),[10],-0.151
same,glycan array binding signal (z-score),[11],-0.734
same,glycan array binding signal (z-score),[12],0.221
same,glycan array binding signal (z-score),[13],-0.491
same,glycan array binding signal (z-score),[14],0.69
same,glycan array binding signal (z-score),[15],0.709
same,glycan array binding signal (z-score),[16],-0.245
same,glycan array binding signal (z-score),[17],-0.289
same,glycan array binding signal (z-score),[18],0.053
same,glycan array binding signal (z-score),[19],-0.496
same,glycan array binding signal (z-score),[20],2.22
same,glycan array binding signal (z-score),[21],-0.606
same,glycan array binding signal (z-score),[22],-0.028
same,glycan array binding signal (z-score),[23],0.595
same,glycan array binding signal (z-score),[24],2.35
same,glycan array binding signal (z-score),[25],-0.915
same,glycan array binding signal (z-score),[26],0.532
same,glycan array binding signal (z-score),[27],-0.14
same,glycan array binding signal (z-score),[28],0.156
same,glycan array binding signal (z-score),[29],-0.083
same,glycan array binding signal (z-score),[30],-0.041
same,glycan array binding signal (z-score),[31],-0.786
same,glycan array binding signal (z-score),[32],-0.407
same,glycan array binding signal (z-score),[33],6.83
same,glycan array binding signal (z-score),[34],0.126
same,glycan array binding signal (z-score),[35],-0.427
same,glycan array binding signal (z-score),[36],2.43
same,glycan array binding signal (z-score),[37],10.6
same,glycan array binding signal (z-score),[38],3.04
same,glycan array binding signal (z-score),[39],-0.021
same,glycan array binding signal (z-score),[40],0.223
same,glycan array binding signal (z-score),[41],0.066
same,glycan array binding signal (z-score),[42],5.12
same,glycan array binding signal (z-score),[43],0.079
same,glycan array binding signal (z-score),[44],-1.67
same,glycan array binding signal (z-score),[45],2.38
